Assay results taken from PubChem BioAssay AID651599 (National Center for Advancing Translational Sciences (NCATS), 2012).
Results filed as inconclusive are left out. Activity calls are given as the source filed them. Calls follow the shape of the dose curve; as a rule, active = well fitted inhibition curve with a large enough effect; inconclusive = small, poorly fitted or top-dose-only effect; inactive = no such curve, though single readings can be large or run the other way.

Target: Tumor susceptibility gene 101 protein (Homo sapiens) (UniProt Q99816)
Assay: qHTS Assay for Iinhibitors of HIV-1 Budding by Blocking the Interaction of PTAP/TSG101: Hit Validation in TR assay
Settings: Tsg101 binding domain + Texas Red-labeled PTAP peptide, fluorescence polarization, 20 min; series mostly up to 57.5 µM; activity change, negative = inhibition: at the top concentration
In short: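 Fluorescence polarization: Tsg101 binding domain (10 uM final) with Texas Red-labelled PTAP peptide (50 nM final) in HEPES pH 7.5, 0.15 M NaCl, Tween 20, EDTA, TCEP; 20 min binding at room temperature after compound addition.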
% is scaled to controls: 0 for no effect and ±100 for the full control effect; potency is read from the fitted curve at half-maximal effect.

Tumor susceptibility gene 101 protein (Homo sapiens), sequence (Q99816 whole entry, looked up): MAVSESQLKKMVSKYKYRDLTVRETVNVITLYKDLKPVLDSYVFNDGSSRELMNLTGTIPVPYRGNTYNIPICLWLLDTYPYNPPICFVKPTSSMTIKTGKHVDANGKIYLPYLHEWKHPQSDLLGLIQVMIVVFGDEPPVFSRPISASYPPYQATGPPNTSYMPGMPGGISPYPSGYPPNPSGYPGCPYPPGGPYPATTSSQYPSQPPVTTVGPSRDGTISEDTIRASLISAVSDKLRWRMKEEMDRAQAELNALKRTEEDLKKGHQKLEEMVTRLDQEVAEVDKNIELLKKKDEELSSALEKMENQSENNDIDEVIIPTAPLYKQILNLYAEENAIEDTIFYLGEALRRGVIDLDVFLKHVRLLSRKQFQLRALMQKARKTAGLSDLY

Activity change, negative = inhibition, inactive:
Cc1nc2ccccc2n2c(O)c(CC(=O)O)cc12 17.7%
Cc1nn(-c2ccccc2)c(N2CCCC2)c1/C=C1\N=C(c2ccc(F)cc2)OC1=O -23%
CC1(C)CC(=O)C2=C(C1)OC(N)=C(C#N)C2c1cc2c(cc1[N+](=O)[O-])OCO2 (centres undefined) -1.84%
CC(=O)N1c2ccccc2C(=O)C1N1CCCCC1 (centres undefined) 7.64%
CC(=O)Nc1ccc(N=Cc2c(O)c(C(=O)Nc3ccccc3)cc3ccccc23)cc1 34.2%
c1ccc(-c2cnn3c(-c4ccccc4)c(-c4ccccc4)nc3n2)cc1 50.1%
CN(C)CCNc1ccc2ncn3c4ccc(O)cc4c(=O)c1c23 -0.118%
O=c1c(/C=C(\O)c2ccccc2)nc2ccccc2n1-c1ccccc1 10.3%
Cc1ccccc1C1CC(=O)Oc2cc(O)ccc21 (centres undefined) -17.9%
CCSC1=NSC2=NC(=O)/C(=C\c3coc4ccccc4c3=O)C(=N)N12 -19.1%
N=C1/C(=C/c2coc3ccccc3c2=O)C(=O)N=C2SC(c3ccco3)=NN12 -1.87%
COC(=O)CN1C(=S)N(c2ccc(OC)cc2)C(=O)/C1=C/c1ccc(N2CCOCC2)cc1 23.4%
N#Cc1cccc(NC(=O)CSc2ccc3c4c(cccc24)C(=O)c2ccccc2-3)c1 -29.4%
CCN1C(=O)c2cccc3c(N)ccc(c23)C1=O 11.5%
Cc1c2cc(O)c(=O)cc-2oc2cc(O)c(O)cc12 9.22%
Cc1ccc(N=Cc2c(O)n(-c3nccs3)c(=O)c3ccccc23)c(C)c1 36%
COc1ccc(OC)c2c1C(=O)c1ccccc1C2=O 36.9%
C=CCOn1c(=O)c(-c2cc3ccccc3o2)[n+]([O-])c2ccccc21 -8.7%
OC(CN1CCN(c2ccccn2)CC1)Cn1c2ccccc2c2ccccc21 (centres undefined) -12.6%
CCOC(=O)C1CCCN(c2nc3ccccc3nc2C(C#N)C(=O)NCc2ccccc2)C1 (centres undefined) 3.32%
CC(C)(C)c1cc[n+](-c2[nH]c(=O)sc2/C=N/NC(=O)c2ccccc2[O-])cc1 -6.04%
O=C1/C(=N\S(=O)(=O)c2cccs2)C([n+]2ccccc2)=C([O-])c2ccccc21 -29.3%
C=CCOc1ccc(C2C(C(=O)c3cccs3)=C(O)C(=O)N2c2nnc(C)s2)cc1 (centres undefined) -3.83%
CC1=CC(=C(C#N)c2nc3ccccc3s2)C=C(C)N1c1ccc(F)cc1 -3.68%
CC1CCc2cccc3c2N1c1cc(C#N)c(C#N)cc1O3 (centres undefined) 0.564%
CCN(CC)c1ccc(/C=c2\sc3nc4ccccc4n3c2=O)c(O)c1 -27%
CN1c2ccc(C=O)c3c(C=O)ccc(c23)N(C)C1(C)C 1.18%
CCCCCOc1ccc(/C=c2\sc3nc(=O)c(-c4ccccc4)nn3c2=O)cc1OC -7.79%
Cc1cc[n+](-c2[nH]c(=O)sc2/C=N/NC([S-])=Nc2ccccc2)cc1C -16.8%
COc1cc(OC)c(-c2cc(C(=O)O)ccc2OC)c(OC)c1 -8.83%
COc1ccc(C2=CC(c3ccco3)n3ncnc3N2)cc1 (centres undefined) -21.5%
CCCCn1c(SCC(=O)c2cc(OC)ccc2OC)nc2cc(S(N)(=O)=O)ccc21 -3.13%
Cc1ccc(-c2nc(C=Nc3ccc(O)cc3)c(O)o2)cc1 26.2%
COc1ccc(NC(=O)c2nc(-c3ccc(C)cc3)n3c2CCCCC3)cc1 -12.4%
CCCCN(C)C1=CC2=CC(=C(C#N)C#N)CCC2CC1 (centres undefined) 1.78%
O=[N+]([O-])c1ccc(-c2ccc(/C=N/Nc3nc(N4CCCC4)nc(N4CCCC4)n3)o2)cc1 -20.8%
CS(=O)(=O)Nc1nc2n(n1)C(c1ccccc1)C=C(c1ccc(Br)cc1)N2 (centres undefined) 13.1%
N#CC(C(=O)NCc1ccccc1)c1nc2ccccc2nc1N1CCCC1 (centres undefined) 28.4%

Potency, active:
CCN(CC)c1ccc2c(-c3ccc(S(=O)(=O)O)cc3S(=O)(=O)[O-])c3ccc(=[N+](CC)CC)cc-3oc2c1 130 nM
